RORg inh: inhibitors of mouse ROR gamma transcriptional activity | Potency, µM (doses to about 53.6 µM), most hits filed as inhibitors | 5.4% of 310,000 active | Drosophila S2 Gal4-RORgamma UAS-luciferase reporter, 20 h | P51450; further: nearly all actives have a fitted effect of over 60% in size
Target sequence (P51450 whole entry, looked up, the tested form may be a part): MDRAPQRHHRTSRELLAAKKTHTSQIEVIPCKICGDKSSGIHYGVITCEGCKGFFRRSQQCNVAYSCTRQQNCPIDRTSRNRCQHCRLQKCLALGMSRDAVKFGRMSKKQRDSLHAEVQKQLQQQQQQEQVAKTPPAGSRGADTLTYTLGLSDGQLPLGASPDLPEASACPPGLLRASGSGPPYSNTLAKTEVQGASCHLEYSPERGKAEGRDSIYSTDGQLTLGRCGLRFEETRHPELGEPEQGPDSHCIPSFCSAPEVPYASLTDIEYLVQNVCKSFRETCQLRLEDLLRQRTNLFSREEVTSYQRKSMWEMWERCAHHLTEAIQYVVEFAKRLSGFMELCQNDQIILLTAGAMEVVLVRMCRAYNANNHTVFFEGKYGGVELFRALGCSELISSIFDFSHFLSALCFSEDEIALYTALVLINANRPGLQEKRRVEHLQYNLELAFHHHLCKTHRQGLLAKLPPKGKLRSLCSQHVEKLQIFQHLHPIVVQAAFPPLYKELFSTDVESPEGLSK
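Drosophila S2 cells stably expressing Gal4-DBD/mouse RORγ fusion under metallothionein promoter plus UAS-luciferase; compound 1 h, then 700 uM CuSO4 induction for 20 h at ambient temperature; inhibition read as reduced luminescence.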
VP16 counter: counter-screen for ROR gamma inhibitors: Gal4-VP16 reporter | 3.5% of 310,000 active | Drosophila S2 Gal4-VP16 UAS-luciferase, luminescence, 20 h | Potency, µM (series often up to 53.6 µM), hits mostly inhibitors;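 further: Gal4-VP16 expression switched on by copper sulfate through the metallothionein promoter; nearly all actives have a fitted effect of over 50% in size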
IL-1B inflam inh: inhibitors of inflammasome signaling (IL-1 beta secretion). THP-1 LPS/ATP IL-1B secretion, AlphaLISA, 16 h; active compounds read low. 4.7% of 360,000 active. activity change, % at 57.5 µM. AID 743279; in the data active means activity change below about -50%; inconclusive means mostly about -30% to -49%
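THP-1 cells pretreated 1 hr with compounds (up to 57.5 uM final), then stimulated with LPS (250 ng/mL final) plus ATP (1.25 mM final); secreted IL-1B measured by AlphaLISA after 16 hr, decreased signal indicating inhibition.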
DT40 TDP1 no CPT: qHTS for Inhibitors of human tyrosyl-DNA phosphodiesterase 1 (TDP1): qHTS in cells in absence of CPT. DT40 Tdp1-/- hTDP1 cells, no CPT, ATP luminescence, 48 h. Potency, µM (highest dose often 46.2 µM), hits mostly inhibitors. 15% of 420,000 active. AID 686978, 2013; further: nearly all actives have a fitted effect of over 55% in size
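Growth kinetics read by CellTiter-Glo luminescence after ≥48 hr at 37 °C. Cells: DT40 Tdp1-/- stably carrying human TDP1, 400 per well, compound exposure in the absence of CPT (DMSO vehicle).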
LDHA block: blocks human lactate dehydrogenase A; P00338; purified LDHA, NADH/diaphorase-resazurin fluorescence; active compounds read low; activity change, % (values are at about 110 or 230 µM); 0.15% of 480,000 active; in the data active means activity change below about -30%; inconclusive means mostly about -25% to -30%
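Human LDH5 at 2 nM final in Tris HCl pH 7.4 with 0.06 mM NADH and 0.2 mM pyruvate, reacted 5 minutes at room temperature. Remaining NADH coupled via diaphorase/resazurin; resorufin fluorescence read at 0 and 20 minutes, normalized to enzyme-free and DMSO wells.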
TDP1 cell CPT: growth inhibition of DT40 Tdp1-/-;hTDP1 cells with camptothecin (screen for TDP1 inhibitors); chicken DT40 Tdp1-/-;hTDP1 cells + 20 nM CPT, ATP luminescence, 48 h; Potency, µM (titrated, usually from 46.2 µM), hits mostly inhibitors; 12% of 420,000 active; further: nearly all actives have a fitted effect of over 55% in size
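Cell growth measured by CellTiter-Glo luminescence after a minimum 48 h, 37 C compound exposure with 20 nM CPT in Tdp1-knockout DT40 cells stably expressing hTDP1, seeded 400/well; qHTS titration format.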
A number is an active result; n = inactive; u = inconclusive; x = not tested or not shown. Rows were chosen to be rich in hits. Some 18% of all compounds tested hit in one or more screens of this group. Unless noted, the call rests on the fitted dose curve; in most records, active means well fitted curve in the direction sought with a large enough effect; inconclusive means small, poorly fitted or top-dose-only effect, or another doubt; inactive means no such curve, though single readings can be large; an effect the other way counts as inactive or inconclusive.

SMILES | RORg inh | VP16 counter | IL-1B inflam inh | DT40 TDP1 no CPT | LDHA block | TDP1 cell CPT
CCOC(=O)c1[nH]c(C)c(C(=O)Nc2ccccc2F)c1C | n | n | n | 2.6µM | n | 2.3µM
CC(C)(C)NC(=O)COC(=O)c1c2c(nc3ccccc13)CCC2 | n | n | n | 9.2µM | n | u
O=C(NC1CCN(C(=S)Nc2ccccc2Cl)CC1)C1CCCCC1 | n | n | n | n | n | n
CSCCC(NC(=O)c1ccccc1Br)C(=O)N1CCN(C/C=C/c2ccccc2)CC1 (stereo unspecified) | x | x | n | u | n | 2.6µM
NCCCN(Cc1ccc(Cl)c(Cl)c1)c1ccccn1 | x | x | x | 8.9µM | n | 10µM
Cc1cccc(COc2ccccc2/C=C(\C#N)c2nc3ccccc3[nH]2)c1 | x | x | x | x | n | x
C/C(Cl)=C\Cn1c(O)c(N=NC(N)=S)c2ccccc21 | 3.5µM | 5µM | n | 3.7µM | n | 4.1µM
O=C(CCc1ncc(-c2ccccc2)o1)NCCc1cccc(F)c1 | x | x | x | x | n | x
Cc1ccc(S(=O)(=O)N(CC(=O)NCc2ccco2)C2CCCCC2)cc1 | n | n | n | n | n | u
CCOCCn1c(-n2nc(C)cc2C)nc2c1c(=O)n(CCOC)c(=O)n2C | x | x | x | x | n | x
COc1ccc(-c2oc3ccccc3c(=O)c2O)cc1 | u | n | x | n | x | n
CCc1ccc(C(=O)C(C)OC(=O)Cc2n[nH]c(=O)c3ccccc23)cc1 (stereo unspecified) | n | n | n | 7.3µM | n | 6.5µM
O=C(CCS(=O)(=O)c1ccc2c(c1)CCN2C(=O)C1CC1)NCc1ccc(F)cc1 | x | x | x | x | n | x
COc1ccc(-n2c(N)c(C(=O)NCc3ccco3)c3nc4ccccc4nc32)c(OC)c1 | n | n | n | u | n | 23.1µM
COc1ccc(/C=C2/SC(=O)N(CCNC(=O)C3COc4ccccc4O3)C2=O)cc1 (stereo unspecified) | u | n | n | 20.6µM | n | u
Cc1ccc(C(=O)NCCn2cc(SCC(=O)Nc3nnc(C)s3)c3ccccc32)cc1 | 14.1µM | n | n | u | n | u
Cc1cc(C)n(-c2nc3c(c(=O)n(CC(C)C)c(=O)n3C)n2CCc2ccccc2)n1 | x | x | x | x | n | x
COc1ccc(CCNCC(O)COc2cccc(C(C)=O)c2)cc1OC (stereo unspecified) | n | n | n | u | n | n
CCOc1ccc(NS(=O)(=O)c2ccc(Cl)c(C(=O)Nc3ccc4oc(C)nc4c3)c2)cc1 | x | x | x | x | n | x
O=S(=O)(c1ccccc1)N1CCC2(CCN(Cc3ccncc3)CC2)CC1 | n | n | x | 21µM | x | u
CCSc1ccc(C(=O)Nc2ccc(Br)cn2)cc1[N+](=O)[O-] | n | n | n | u | n | n
CCc1ccc(S(=O)(=O)Nc2cc3c(C(=O)OC)c(COC)oc3c3ccccc23)cc1 | x | x | x | x | n | x
O=C(N/N=C/C=C\c1ccco1)c1cccs1 | u | u | u | u | n | u
COc1ccc(C(CCNCc2ccc(F)cc2)c2ccc(F)cc2)cc1 (stereo unspecified) | u | u | n | u | n | u
Cc1cccc(CS(=O)(=O)c2ncc(Cl)c(C(=O)NCc3ccc4c(c3)OCO4)n2)c1 | 6.3µM | 3.2µM | -96 | 4.6µM | n | 2.9µM
SMILES | RORg inh | VP16 counter | IL-1B inflam inh | DT40 TDP1 no CPT | LDHA block | TDP1 cell CPT
O=C(CCCSc1nc2ccccc2s1)Nc1ccc(C(F)(F)F)cc1 | x | x | x | x | n | x
CCC(C)[C@H](NC(=O)Nc1ccccc1F)C(=O)O (stereo partly specified) | n | n | n | n | n | n
CCOC(=O)C1CCN(C(=O)Cn2ncc3c4ccccc4n(Cc4ccccc4)c3c2=O)CC1 | x | x | x | 7.3µM | n | 8.2µM
CC(C)(C)C1(O)CC(C(F)(F)F)=NN1C(=O)CCc1ccccc1 (stereo unspecified) | n | n | n | n | n | n
N#Cc1nc(-c2ccc(S(=O)(=O)N3CCCC3)cc2)oc1NCCCN1CCOCC1 | x | x | x | x | n | x
COc1ccc(N(CC2CO2)S(=O)(=O)c2ccccc2)cc1 (stereo unspecified) | n | n | -68.8 | u | n | u
COc1cc(-c2cc(OC)c3c(C)oc(C)c3c(=O)c2)ccc1OC(=O)c1ccc(C)cc1 | x | x | x | 5.8µM | n | 5.17µM
CCCN(C(=O)Cn1nc(Cc2cccnc2)c2ccccc2c1=O)c1cccc(Cl)c1 | x | x | x | x | n | x
Cc1ccc(C(=O)COC(=O)c2cc3ccccc3oc2=O)cc1C | x | x | x | x | n | x
Cc1cc(C(=O)OC(C)C(=O)Nc2cc(C)on2)c2ccccc2n1 (stereo unspecified) | x | x | x | x | n | x
CC(C)(C)NC(=O)C(F)(F)C(F)(F)C(=O)NC(C)(C)C | x | x | x | x | n | x
OC(c1ccccc1)(c1nc(-c2cccc3cccnc23)cs1)C(F)(F)F (stereo unspecified) | x | x | n | u | n | 23µM
CCC1CN(C(=O)N2CCC(C(=O)NCc3ccc(N(C)C)cc3)CC2)c2ccccc2O1 (stereo unspecified) | x | x | x | u | n | 16.4µM
COc1ccc2nc(SCC(=O)N3CCN(S(=O)(=O)c4ccc(C)cc4)C3)[nH]c2c1 | x | x | x | x | n | x
COCCCNC(=S)NC1CCCCC1 | 11µM | u | n | u | n | n
CC1CCC(NC(=O)c2ccc(CS(=O)(=O)c3c(Cl)cccc3Cl)o2)CC1 (stereo unspecified) | x | x | x | u | n | 14.6µM
O=C(CCNc1ccc(F)cc1)c1ccco1 | 11µM | u | n | 7.3µM | n | 3.3µM
COc1ccc(OCCn2cc(C(C)=O)c3ccccc32)cc1 | x | x | x | x | n | x
CC(C)(C)c1nnc2sc(-c3cc4ccccc4[nH]3)nn12 | x | x | x | x | n | x
Cc1c(Cl)cccc1NC(=O)NCCCN(C)CC(F)(F)F | x | x | x | x | n | x
CN(C#N)c1nc(N2CCOCC2)nc(N2CCOCC2)n1 | x | x | n | u | n | u
Cc1ccccc1NC(=O)c1c(NC(=O)c2ccccc2)sc2c1CCC2 | x | x | x | n | n | n
Cc1ccc(NC(=O)c2ncoc2-c2ccc(C)s2)c(C)c1 | x | x | x | x | n | x
CC(=O)NC12CC3CC(C1)CC(C(=O)N1CCN(S(=O)(=O)c4cccc(C(F)(F)F)c4)CC1)(C3)C2 | x | x | n | u | n | 7.3µM
CCCCOc1ccc(/C=N/NC(=S)Nc2cccc(C)c2C)cc1 | 1.78µM | 3.16µM | n | u | n | u
SMILES | RORg inh | VP16 counter | IL-1B inflam inh | DT40 TDP1 no CPT | LDHA block | TDP1 cell CPT
O=C(c1cc(-c2cccnc2)nc2ccccc12)N1CCN(S(=O)(=O)c2cccs2)CC1 | x | x | n | 23µM | n | u
O=C(NCc1ccco1)c1c(F)c(F)c(F)c(C(=O)NCc2ccco2)c1F | n | n | -131 | n | n | n
Cc1ccc2c(=O)cc(C(=O)Nc3cccc(C(F)(F)F)c3)oc2c1 | x | x | x | x | n | x
COc1cc(-c2cc(C(=O)Nc3cc(S(=O)(=O)N4CCOCC4)ccc3C)c3ccccc3n2)cc(OC)c1OC | x | x | n | 12µM | n | 16µM
CC12CCC(=O)N1C(C(=O)N1CCN(c3ccc([N+](=O)[O-])cc3)CC1)CS2 (stereo unspecified) | x | x | n | 21µM | n | u
COc1ccc(Cl)cc1C(=O)Nc1ccc2nc3n(c(=O)c2c1)CCCC3 | n | n | n | 18µM | n | 15µM

Bioassay records as filed in PubChem BioAssay.
